# Assay results reported in PMC7862700, “An all-to-all approach to the identification of sequence-specific readers for epigenetic DNA modifications on cytosine”.
# Legend:
# Test in all cases: DAPPL (digital affinity profiling via proximity ligation, sequencing); 10 mM Tris-HCl pH 7.5, 50 mM NaCl, 1 mM DTT, 4% glycerol, room temperature, 30 min; GST-TFs on glutathione beads, 16-mer random dsDNA library, 0.1% formaldehyde crosslink after washing; high values mean tight binding
# [1] = molecular target: T1, FLI1 (Homo sapiens, UniProt Q01543 1-452); conditions: protein: recombinant; tags: N-terminal GST; dsDNA, one strand shown
# T1 sequence: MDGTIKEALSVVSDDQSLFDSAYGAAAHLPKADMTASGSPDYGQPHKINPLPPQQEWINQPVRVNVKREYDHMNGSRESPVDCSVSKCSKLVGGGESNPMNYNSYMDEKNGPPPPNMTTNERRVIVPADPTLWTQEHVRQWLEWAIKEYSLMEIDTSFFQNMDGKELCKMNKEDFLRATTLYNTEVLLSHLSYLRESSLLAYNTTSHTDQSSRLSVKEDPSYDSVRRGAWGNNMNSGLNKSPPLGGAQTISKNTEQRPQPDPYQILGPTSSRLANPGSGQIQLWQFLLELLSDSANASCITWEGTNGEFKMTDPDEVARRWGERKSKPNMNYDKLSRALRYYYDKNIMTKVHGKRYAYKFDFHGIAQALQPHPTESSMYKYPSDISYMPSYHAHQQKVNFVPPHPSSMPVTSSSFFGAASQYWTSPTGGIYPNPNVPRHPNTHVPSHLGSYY
# Outline: (§1)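 Yeast served to express human transcription factors as GST fusions, which were then captured on glutathione beads and labelled with DNA barcodes. Pooled with a tag-only sample, they were incubated with 200 nmole of a 16-mer random double-stranded DNA library for 30 min at room temperature in Tris/NaCl/DTT/glycerol buffer, washed, crosslinked with 0.1% formaldehyde, ligated by proximity, amplified by PCR and sequenced. Dividing each hexamer's read frequency for a factor by its frequency for the tag-only sample gives the binding signal.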
# [2] = molecular target: T2, ELK1 (Homo sapiens, UniProt P19419 1-428); conditions: protein: recombinant; tags: N-terminal GST; dsDNA, one strand shown
# T2 sequence: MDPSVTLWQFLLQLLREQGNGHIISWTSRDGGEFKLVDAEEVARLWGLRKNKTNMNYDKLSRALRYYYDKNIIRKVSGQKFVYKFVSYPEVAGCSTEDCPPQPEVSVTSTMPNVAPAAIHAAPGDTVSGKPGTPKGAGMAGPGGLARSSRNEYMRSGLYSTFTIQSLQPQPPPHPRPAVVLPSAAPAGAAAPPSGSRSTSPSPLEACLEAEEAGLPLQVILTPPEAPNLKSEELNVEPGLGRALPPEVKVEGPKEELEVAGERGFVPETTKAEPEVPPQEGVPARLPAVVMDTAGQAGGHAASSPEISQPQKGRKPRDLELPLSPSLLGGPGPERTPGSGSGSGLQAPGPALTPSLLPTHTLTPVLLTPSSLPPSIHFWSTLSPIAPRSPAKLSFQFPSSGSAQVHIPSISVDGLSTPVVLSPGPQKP
# Outline: as §1
# [3] = molecular target: T3, GABPA (Homo sapiens, UniProt Q06546 1-454); conditions: protein: recombinant; tags: N-terminal GST; dsDNA, one strand shown
# T3 sequence: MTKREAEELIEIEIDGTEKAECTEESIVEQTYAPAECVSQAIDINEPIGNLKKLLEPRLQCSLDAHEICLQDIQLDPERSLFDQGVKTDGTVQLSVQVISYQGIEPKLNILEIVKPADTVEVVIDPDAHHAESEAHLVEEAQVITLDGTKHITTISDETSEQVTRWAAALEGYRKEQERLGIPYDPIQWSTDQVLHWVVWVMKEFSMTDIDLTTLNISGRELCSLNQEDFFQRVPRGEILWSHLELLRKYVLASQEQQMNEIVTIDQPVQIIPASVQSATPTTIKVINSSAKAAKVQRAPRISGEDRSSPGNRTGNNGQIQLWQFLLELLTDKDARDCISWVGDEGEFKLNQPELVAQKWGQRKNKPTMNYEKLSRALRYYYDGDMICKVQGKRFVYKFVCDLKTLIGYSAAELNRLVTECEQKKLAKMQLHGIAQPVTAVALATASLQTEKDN
# Outline: as §1
# [4] = molecular target: T4, ERG (Homo sapiens, UniProt P11308 1-479); conditions: protein: recombinant; tags: N-terminal GST; dsDNA, one strand shown
# T4 sequence: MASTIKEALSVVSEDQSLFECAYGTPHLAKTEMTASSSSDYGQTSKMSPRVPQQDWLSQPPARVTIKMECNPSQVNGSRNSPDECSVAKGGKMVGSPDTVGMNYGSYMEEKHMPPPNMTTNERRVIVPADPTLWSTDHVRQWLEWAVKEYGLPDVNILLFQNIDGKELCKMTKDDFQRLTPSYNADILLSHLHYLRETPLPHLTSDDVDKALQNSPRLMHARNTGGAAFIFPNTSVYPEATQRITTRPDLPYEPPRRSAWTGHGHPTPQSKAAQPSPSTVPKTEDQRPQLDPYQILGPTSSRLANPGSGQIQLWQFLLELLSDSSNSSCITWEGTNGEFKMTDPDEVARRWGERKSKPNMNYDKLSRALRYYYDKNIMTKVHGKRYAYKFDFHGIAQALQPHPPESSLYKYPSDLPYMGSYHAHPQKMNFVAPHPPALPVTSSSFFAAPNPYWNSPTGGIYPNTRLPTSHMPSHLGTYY
# Outline: as §1
# [5] = molecular target: ELF1 (Homo sapiens, UniProt P32519 1-619); conditions: protein: recombinant; tags: N-terminal GST; dsDNA, one strand shown
# ELF1, sequence (P32519 whole entry): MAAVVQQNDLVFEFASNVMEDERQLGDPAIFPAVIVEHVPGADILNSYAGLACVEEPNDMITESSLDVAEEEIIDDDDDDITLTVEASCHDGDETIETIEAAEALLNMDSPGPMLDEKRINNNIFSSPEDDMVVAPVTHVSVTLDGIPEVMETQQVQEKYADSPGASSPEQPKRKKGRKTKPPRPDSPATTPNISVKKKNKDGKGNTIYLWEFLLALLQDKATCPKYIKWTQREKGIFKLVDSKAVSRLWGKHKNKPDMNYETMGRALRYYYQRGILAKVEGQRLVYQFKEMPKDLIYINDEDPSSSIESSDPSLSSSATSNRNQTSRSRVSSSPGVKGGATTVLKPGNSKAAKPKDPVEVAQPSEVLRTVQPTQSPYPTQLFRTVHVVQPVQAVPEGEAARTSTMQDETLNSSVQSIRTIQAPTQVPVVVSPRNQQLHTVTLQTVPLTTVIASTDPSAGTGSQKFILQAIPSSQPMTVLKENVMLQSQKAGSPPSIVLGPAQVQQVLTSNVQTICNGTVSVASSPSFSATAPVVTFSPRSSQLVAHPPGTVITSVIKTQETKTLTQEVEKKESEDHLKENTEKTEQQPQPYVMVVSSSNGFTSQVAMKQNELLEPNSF
# Outline: as §1
# [6] = molecular target: T5, EHF (Homo sapiens, UniProt Q9NZC4 1-300); conditions: protein: recombinant; tags: N-terminal GST; dsDNA, one strand shown
# T5 sequence: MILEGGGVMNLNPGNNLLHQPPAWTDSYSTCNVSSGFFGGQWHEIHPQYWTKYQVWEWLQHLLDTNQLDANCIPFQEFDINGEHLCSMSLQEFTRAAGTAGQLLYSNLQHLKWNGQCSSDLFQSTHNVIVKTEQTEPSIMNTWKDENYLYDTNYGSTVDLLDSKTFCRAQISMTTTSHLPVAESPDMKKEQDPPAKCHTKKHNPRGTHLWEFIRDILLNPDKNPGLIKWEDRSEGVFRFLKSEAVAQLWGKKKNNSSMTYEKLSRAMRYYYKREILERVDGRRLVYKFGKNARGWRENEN
# Outline: as §1
# [7] = molecular target: SPI1 (Homo sapiens, UniProt P17947 1-270); conditions: protein: recombinant; tags: N-terminal GST; dsDNA, one strand shown
# Outline: as §1
# [8] = molecular target: SPIB (Homo sapiens, UniProt Q01892 1-262); conditions: protein: recombinant; tags: N-terminal GST; dsDNA, one strand shown
# SPIB, sequence (Q01892 whole entry): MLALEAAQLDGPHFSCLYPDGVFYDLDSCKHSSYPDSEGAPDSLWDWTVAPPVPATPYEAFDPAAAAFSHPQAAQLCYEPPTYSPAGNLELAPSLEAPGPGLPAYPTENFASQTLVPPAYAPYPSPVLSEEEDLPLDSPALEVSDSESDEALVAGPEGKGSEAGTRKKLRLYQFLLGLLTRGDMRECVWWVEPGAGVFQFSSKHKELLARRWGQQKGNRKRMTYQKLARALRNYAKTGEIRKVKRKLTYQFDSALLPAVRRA
# Outline: as §1
# [9] = molecular target: T6, ELK3 (Homo sapiens, UniProt P41970 1-407); conditions: protein: recombinant; tags: N-terminal GST; dsDNA, one strand shown
# T6 sequence: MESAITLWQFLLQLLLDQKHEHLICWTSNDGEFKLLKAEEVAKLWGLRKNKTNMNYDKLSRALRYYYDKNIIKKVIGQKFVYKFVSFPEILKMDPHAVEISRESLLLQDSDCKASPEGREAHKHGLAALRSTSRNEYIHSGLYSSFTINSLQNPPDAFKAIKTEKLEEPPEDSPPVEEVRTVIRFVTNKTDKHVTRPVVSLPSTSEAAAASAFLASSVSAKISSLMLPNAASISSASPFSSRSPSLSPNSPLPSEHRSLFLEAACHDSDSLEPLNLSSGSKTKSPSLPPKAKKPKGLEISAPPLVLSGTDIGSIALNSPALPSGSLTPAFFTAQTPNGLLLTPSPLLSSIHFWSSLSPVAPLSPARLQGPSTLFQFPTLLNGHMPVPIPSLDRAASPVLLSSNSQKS
# Outline: as §1
# [10] = molecular target: T7, FEV (Homo sapiens, UniProt Q99581 1-238); conditions: protein: recombinant; tags: N-terminal GST; dsDNA, one strand shown
# T7 sequence: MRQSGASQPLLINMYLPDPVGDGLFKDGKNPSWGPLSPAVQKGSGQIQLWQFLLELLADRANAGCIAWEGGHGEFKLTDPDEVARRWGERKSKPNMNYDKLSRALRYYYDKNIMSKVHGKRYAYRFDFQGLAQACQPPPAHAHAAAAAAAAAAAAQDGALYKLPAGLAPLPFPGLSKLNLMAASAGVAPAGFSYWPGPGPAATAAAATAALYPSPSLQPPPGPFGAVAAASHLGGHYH
# Outline: as §1
# [11] = molecular target: ETV5 (Homo sapiens, UniProt P41161 1-510); conditions: protein: recombinant; tags: N-terminal GST; dsDNA, one strand shown
# ETV5, sequence (P41161 whole entry): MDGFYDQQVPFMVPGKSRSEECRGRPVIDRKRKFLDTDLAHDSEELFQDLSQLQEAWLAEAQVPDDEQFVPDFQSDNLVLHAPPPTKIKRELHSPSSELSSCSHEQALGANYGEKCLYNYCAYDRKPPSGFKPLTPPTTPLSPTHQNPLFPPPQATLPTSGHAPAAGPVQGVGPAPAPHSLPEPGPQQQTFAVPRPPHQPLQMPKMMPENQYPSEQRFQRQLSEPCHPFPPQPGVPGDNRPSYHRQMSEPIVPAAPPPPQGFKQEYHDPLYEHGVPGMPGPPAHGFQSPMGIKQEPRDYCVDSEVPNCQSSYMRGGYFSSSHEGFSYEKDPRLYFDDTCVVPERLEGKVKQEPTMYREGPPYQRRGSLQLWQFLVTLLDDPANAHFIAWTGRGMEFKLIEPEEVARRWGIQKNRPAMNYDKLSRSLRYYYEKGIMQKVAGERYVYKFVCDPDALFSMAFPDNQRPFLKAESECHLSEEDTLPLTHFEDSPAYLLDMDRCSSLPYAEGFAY
# Outline: as §1
# [12] = molecular target: HSF1 (Homo sapiens, UniProt Q00613 1-529); conditions: protein: recombinant; tags: N-terminal GST; chain copies: 3; dsDNA, one strand shown
# HSF1, sequence (Q00613 whole entry): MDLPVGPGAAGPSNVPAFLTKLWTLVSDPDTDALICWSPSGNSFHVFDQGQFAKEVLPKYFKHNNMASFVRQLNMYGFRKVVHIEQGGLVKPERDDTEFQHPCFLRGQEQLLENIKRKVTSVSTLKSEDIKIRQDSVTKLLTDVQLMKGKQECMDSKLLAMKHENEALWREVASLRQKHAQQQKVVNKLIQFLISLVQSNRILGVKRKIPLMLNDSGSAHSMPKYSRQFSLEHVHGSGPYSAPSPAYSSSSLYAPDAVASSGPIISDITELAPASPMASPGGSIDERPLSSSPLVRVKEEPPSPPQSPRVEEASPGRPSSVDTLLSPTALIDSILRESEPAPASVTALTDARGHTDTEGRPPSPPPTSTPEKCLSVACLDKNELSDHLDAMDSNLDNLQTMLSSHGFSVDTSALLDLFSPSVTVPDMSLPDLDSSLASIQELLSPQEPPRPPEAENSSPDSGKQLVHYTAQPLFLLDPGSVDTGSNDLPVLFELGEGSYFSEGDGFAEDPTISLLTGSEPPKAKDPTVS
# Outline: as §1
# [13] = molecular target: T8, SPIC (Homo sapiens, UniProt Q8N5J4 1-248); conditions: protein: recombinant; tags: N-terminal GST; dsDNA, one strand shown
# T8 sequence: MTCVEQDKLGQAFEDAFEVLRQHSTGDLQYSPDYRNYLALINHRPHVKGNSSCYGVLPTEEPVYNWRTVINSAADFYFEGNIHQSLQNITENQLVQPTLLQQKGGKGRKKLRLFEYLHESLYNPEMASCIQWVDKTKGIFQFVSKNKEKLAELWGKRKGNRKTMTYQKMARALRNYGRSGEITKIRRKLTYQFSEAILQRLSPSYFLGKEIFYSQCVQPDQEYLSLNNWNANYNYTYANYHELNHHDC
# Outline: as §1
# [14] = molecular target: ELF4 (Homo sapiens, UniProt Q99607 1-663); conditions: protein: recombinant; tags: N-terminal GST; dsDNA, one strand shown
# ELF4, sequence (Q99607 whole entry): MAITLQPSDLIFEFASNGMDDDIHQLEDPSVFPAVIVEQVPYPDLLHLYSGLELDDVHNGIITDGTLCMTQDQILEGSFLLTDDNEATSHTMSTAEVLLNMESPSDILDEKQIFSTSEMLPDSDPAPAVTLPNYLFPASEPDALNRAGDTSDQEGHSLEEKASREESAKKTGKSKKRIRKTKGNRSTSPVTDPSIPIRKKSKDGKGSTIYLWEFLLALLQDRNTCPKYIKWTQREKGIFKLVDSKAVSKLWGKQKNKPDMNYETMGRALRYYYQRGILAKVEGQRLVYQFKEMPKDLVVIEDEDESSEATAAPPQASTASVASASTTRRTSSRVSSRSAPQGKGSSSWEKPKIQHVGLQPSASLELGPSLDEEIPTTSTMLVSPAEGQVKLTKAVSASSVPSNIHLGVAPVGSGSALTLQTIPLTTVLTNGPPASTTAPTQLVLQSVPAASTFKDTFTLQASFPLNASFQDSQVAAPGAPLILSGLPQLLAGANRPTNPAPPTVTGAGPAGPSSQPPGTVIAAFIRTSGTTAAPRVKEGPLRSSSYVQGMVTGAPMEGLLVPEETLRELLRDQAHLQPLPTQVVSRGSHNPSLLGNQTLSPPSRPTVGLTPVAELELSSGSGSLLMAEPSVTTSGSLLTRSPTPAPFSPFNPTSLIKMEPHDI
# Outline: as §1
# [15] = molecular target: T9, ELK4 (Homo sapiens, UniProt P28324-2 1-405); conditions: protein: recombinant; tags: N-terminal GST; dsDNA, one strand shown
# T9 sequence: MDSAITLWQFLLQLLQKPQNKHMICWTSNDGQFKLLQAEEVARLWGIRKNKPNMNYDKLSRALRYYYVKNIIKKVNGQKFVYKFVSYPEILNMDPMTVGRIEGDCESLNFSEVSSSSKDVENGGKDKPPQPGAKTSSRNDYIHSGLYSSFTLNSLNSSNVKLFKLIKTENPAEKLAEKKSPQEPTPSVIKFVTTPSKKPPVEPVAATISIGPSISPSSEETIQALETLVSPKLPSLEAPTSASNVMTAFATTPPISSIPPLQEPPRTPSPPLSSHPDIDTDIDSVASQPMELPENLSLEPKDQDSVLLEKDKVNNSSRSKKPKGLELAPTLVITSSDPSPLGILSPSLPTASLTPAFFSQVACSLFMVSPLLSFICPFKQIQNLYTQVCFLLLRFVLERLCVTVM
# Outline: as §1
# [16] = molecular target: T10, ETV2 (Homo sapiens, UniProt O00321 1-342); conditions: protein: recombinant; tags: N-terminal GST; dsDNA, one strand shown
# T10 sequence: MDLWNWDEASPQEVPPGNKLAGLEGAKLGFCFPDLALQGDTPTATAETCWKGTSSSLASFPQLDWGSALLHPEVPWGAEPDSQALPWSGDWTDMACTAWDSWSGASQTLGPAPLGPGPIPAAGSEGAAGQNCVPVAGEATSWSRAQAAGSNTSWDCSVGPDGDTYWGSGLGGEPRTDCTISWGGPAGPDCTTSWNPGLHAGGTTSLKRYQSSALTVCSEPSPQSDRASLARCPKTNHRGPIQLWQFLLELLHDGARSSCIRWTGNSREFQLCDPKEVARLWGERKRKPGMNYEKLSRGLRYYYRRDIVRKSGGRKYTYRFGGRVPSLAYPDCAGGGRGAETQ
# Outline: as §1
# [17] = molecular target: T11, ELF3 (Homo sapiens, UniProt P78545 1-371); conditions: protein: recombinant; tags: N-terminal GST; dsDNA, one strand shown
# T11 sequence: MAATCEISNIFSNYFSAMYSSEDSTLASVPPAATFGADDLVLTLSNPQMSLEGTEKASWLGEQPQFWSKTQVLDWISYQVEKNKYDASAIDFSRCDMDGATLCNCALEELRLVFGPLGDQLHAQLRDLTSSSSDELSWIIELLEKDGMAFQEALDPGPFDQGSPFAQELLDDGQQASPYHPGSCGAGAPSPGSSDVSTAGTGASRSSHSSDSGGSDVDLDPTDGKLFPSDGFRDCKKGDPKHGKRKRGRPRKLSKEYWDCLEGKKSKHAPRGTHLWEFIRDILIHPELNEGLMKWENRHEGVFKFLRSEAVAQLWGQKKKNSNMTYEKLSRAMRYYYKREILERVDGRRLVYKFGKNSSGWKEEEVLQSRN
# Outline: as §1
# [18] = molecular target: CRX (Homo sapiens, UniProt O43186 1-299); conditions: protein: recombinant; tags: N-terminal GST; dsDNA, one strand shown
# CRX, sequence (O43186 whole entry): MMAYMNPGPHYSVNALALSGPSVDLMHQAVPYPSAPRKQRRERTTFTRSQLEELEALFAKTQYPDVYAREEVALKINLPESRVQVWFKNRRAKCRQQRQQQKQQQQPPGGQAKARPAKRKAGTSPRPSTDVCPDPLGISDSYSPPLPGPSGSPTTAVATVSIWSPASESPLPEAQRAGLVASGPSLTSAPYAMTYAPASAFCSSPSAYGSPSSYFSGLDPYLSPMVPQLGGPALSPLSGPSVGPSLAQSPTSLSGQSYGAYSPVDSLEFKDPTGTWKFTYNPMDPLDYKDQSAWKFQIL
# Outline: as §1
# [19] = molecular target: ETV1 (Homo sapiens, UniProt P50549 1-477); conditions: protein: recombinant; tags: N-terminal GST; dsDNA, one strand shown
# ETV1, sequence (P50549 whole entry): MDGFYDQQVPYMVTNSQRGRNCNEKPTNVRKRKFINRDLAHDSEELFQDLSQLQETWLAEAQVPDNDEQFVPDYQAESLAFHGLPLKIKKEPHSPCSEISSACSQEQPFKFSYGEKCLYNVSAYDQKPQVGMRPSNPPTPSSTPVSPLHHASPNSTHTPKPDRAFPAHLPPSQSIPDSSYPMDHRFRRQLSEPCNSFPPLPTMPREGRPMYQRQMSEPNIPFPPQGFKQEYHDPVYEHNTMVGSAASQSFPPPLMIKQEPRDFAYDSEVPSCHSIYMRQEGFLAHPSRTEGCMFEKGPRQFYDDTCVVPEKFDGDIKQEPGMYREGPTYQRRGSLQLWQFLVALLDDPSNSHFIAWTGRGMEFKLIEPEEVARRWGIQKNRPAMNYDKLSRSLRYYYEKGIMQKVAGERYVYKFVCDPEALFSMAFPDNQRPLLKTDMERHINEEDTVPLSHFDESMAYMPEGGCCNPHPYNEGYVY
# Outline: as §1
sequence,measurement,setting,value
TGACCC,binding signal,[1],"1.34 fold enrichment (6-mer frequency, TF over GST control)"
same,binding signal,[2],"1.29 fold enrichment (6-mer frequency, TF over GST control)"
same,binding signal,[3],"1.38 fold enrichment (6-mer frequency, TF over GST control)"
same,binding signal,[4],"1.4 fold enrichment (6-mer frequency, TF over GST control)"
same,binding signal,[5],"1.43 fold enrichment (6-mer frequency, TF over GST control)"
same,binding signal,[6],"1.51 fold enrichment (6-mer frequency, TF over GST control)"
same,binding signal,[7],"1.26 fold enrichment (6-mer frequency, TF over GST control)"
same,binding signal,[8],"1.3 fold enrichment (6-mer frequency, TF over GST control)"
same,binding signal,[9],"1.4 fold enrichment (6-mer frequency, TF over GST control)"
same,binding signal,[10],"1.46 fold enrichment (6-mer frequency, TF over GST control)"
same,binding signal,[11],"1.41 fold enrichment (6-mer frequency, TF over GST control)"
same,binding signal,[12],"1.1 fold enrichment (6-mer frequency, TF over GST control)"
same,binding signal,[13],"1.24 fold enrichment (6-mer frequency, TF over GST control)"
same,binding signal,[14],"1.48 fold enrichment (6-mer frequency, TF over GST control)"
same,binding signal,[15],"1.39 fold enrichment (6-mer frequency, TF over GST control)"
same,binding signal,[16],"1.56 fold enrichment (6-mer frequency, TF over GST control)"
same,binding signal,[17],"1.37 fold enrichment (6-mer frequency, TF over GST control)"
same,binding signal,[18],"1.13 fold enrichment (6-mer frequency, TF over GST control)"
same,binding signal,[19],"1.25 fold enrichment (6-mer frequency, TF over GST control)"
